A number with no mark means an inactive call. For some assays here: Entries with a potency or affinity are not part of this list. The source made the active and inactive calls. Unless noted, the rule behind the calls is not given here.
Legend:
[1] = antimalarial activity against Dd2 strain (AID 2302;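 active = growth inhibition above 50% at the single 2 µM test dose, taken to imply half-maximal potency below 2 µM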;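 note: 0% = DMSO untreated growth and 100% = chloroquine plus artemisinin killed control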); details: P. falciparum Dd2 in RBCs, LDH growth readout, 72 h; at 2 µM; active compounds read high
[2] = human hepatoma cell viability loss – ATP luminescence, cytotoxicity control for P. falciparum antimalarial project, primary screen (AID 2303;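 active = inhibition above 50%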;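 note: 0% = DMSO wells and 100% = digitonin-killed cells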); details: HepG2 viability, 24-48 h, at 10 µM, active compounds read high
[3] = target: L-lactate dehydrogenase (Plasmodium falciparum (isolate CDC / Honduras)) (UniProt Q27743); experiment: PfLDH activity inhibition – cell lysate, 3D7 strain, counter-screen for P. falciparum growth inhibition project (AID 2304);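 note: 0% = vehicle and 100% = reference inhibitor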; details: P. falciparum 3D7 crude extract, LDH APAD/NBT absorbance; at 2 µM; active compounds read high
[4] = inhibition of 3D7 malaria parasite growth – strain 3D7 (AID 2306);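 note: 0% = DMSO wells and 100% = chloroquine plus artemisinin control wells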; details: P. falciparum 3D7 erythrocytic growth, LDH absorbance, 72 h; at 2 µM; active compounds read high
[5] = target: Calcium-dependent protein kinase 1 (Plasmodium falciparum (isolate 3D7)) (UniProt P62344); experiment: PfCDPK1 kinase inhibitors, biochemical, TCAMS library (AID 1159585; cut-off not given, nearly all actives have IC50 up to about 0.98 µM;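 note: inhibitors leave more ATP so luminescence rises with inhibition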); details: recombinant PfCDPK1, Kinase-Glo ATP depletion luminescence
[6] = target: Plasmodium falciparum protein kinase 6 (PK6, PF3D7_1337100) (UniProt Q8IDW1); experiment: PfPK6 kinase inhibitors, biochemical, TCAMS library (AID 1159586); details: recombinant PfPK6, Kinase-Glo ATP depletion luminescence
[7] = target: Protein kinase 7 (PK7), Plasmodium falciparum 3D7 (PF3D7_0213400) (UniProt Q7YTF7); experiment: inhibition of Plasmodium PK7 catalytic activity – biochemical, TCAMS antimalarial set, Kinase-Glo luminescence (AID 1159587); details: recombinant PfPK7, Kinase-Glo ATP depletion luminescence
[8] = target: Calcium-dependent protein kinase 4 (Plasmodium falciparum (isolate 3D7)) (UniProt Q8IBS5); experiment: PfCDPK4 kinase inhibitors, biochemical, TCAMS library (AID 1159588; cut-off not given, nearly all actives have IC50 up to about 0.91 µM); details: recombinant PfCDPK4, Kinase-Glo ATP depletion luminescence
Chain of Calcium-dependent protein kinase 4 (Plasmodium falciparum (isolate 3D7)) (Q8IBS5 whole entry, looked up): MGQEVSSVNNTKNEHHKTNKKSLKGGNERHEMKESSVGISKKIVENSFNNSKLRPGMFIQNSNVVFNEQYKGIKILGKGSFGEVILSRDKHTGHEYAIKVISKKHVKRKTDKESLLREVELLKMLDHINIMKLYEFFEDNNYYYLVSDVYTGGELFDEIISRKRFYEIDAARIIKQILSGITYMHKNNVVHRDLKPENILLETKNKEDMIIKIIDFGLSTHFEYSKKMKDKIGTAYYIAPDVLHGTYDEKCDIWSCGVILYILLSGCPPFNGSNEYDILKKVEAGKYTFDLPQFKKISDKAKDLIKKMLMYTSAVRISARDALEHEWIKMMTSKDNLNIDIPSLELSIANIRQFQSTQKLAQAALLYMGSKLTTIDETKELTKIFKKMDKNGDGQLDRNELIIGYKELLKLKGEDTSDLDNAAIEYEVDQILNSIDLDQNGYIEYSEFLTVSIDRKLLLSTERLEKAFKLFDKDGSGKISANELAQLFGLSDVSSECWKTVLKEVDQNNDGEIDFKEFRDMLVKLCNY

Chain of Calcium-dependent protein kinase 1 (Plasmodium falciparum (isolate 3D7)) (P62344 whole entry, looked up): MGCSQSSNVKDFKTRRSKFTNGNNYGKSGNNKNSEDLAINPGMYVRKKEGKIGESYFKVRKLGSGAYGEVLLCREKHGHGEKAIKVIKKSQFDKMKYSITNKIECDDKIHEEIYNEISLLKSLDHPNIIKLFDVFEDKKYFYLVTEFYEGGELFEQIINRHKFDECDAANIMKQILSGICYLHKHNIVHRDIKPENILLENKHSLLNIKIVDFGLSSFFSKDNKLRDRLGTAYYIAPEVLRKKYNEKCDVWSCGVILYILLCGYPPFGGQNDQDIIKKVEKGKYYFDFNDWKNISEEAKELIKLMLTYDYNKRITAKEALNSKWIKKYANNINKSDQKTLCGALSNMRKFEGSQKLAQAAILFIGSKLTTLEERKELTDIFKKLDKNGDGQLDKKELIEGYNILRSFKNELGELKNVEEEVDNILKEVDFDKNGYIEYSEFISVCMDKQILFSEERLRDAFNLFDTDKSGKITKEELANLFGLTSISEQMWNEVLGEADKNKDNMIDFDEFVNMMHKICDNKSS
Chain of Plasmodium falciparum protein kinase 6 (PK6, PF3D7_1337100) (Q8IDW1 1-305): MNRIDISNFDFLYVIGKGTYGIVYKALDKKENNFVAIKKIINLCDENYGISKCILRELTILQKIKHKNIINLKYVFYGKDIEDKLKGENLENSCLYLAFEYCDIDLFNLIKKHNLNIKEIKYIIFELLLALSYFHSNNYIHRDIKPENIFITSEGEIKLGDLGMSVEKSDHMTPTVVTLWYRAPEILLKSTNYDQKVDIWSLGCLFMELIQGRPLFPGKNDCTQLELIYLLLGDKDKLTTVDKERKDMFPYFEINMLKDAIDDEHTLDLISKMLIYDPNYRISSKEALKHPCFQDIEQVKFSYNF
Chain of L-lactate dehydrogenase (Plasmodium falciparum (isolate CDC / Honduras)) (Q27743 whole entry, looked up): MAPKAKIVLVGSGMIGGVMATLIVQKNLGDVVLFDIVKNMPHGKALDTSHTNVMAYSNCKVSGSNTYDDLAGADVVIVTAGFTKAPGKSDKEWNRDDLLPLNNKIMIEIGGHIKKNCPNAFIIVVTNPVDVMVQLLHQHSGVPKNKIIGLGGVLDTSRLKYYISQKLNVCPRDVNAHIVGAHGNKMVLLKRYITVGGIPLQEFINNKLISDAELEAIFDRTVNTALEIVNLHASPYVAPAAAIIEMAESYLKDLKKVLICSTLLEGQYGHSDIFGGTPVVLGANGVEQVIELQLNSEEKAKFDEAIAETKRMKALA
Chain of Protein kinase 7 (PK7), Plasmodium falciparum 3D7 (PF3D7_0213400) (Q7YTF7 1-343): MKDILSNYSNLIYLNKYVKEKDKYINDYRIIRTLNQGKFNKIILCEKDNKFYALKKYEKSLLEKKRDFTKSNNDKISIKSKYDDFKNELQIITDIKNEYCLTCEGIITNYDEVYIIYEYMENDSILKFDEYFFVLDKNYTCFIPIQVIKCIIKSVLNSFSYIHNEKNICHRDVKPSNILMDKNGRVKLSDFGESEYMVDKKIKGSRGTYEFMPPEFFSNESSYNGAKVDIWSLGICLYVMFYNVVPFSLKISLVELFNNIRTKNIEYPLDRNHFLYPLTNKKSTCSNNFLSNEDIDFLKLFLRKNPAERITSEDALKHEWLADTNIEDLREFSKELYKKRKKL

SMILES	growth inhibition [1]	inhibition [2]	inhibition [3] [%]	growth inhibition [4]	outcome [5]	outcome [6]	outcome [7]	outcome [8]
CCCc1cc(NCc2ccncc2)nc(Nc2ccc(F)cc2)n1	6%	9%	-7	90% (active)	inactive	inactive	inactive	inactive
O=C(/C=C/c1ccc(Cl)cc1)NCCCCCN1CCCN(C(=O)Nc2ccc(Cl)c(C(F)(F)F)c2)CC1	1%	54% (active)	1	95% (active)	inactive	inactive	inactive	inactive
O=C(NCc1ccccn1)C(c1cc2ccccc2o1)N1CCN(C(c2ccccc2)c2ccccc2)CC1 (stereo not given)	68% (active)	17%	0	95% (active)	inactive	inactive	inactive	inactive
CC(C)(C)c1ccc(CNC(=O)c2ccc(-c3nc4ccc(Cl)cc4[nH]3)cc2)cc1	2%	14%	-2	93% (active)	inactive	inactive	inactive	inactive
NC1=NC(c2ccccc2)N(c2ccc(Cl)c(Cl)c2)C(N)=N1 (stereo not given)	0%	13%	-2	94% (active)	inactive	inactive	inactive	inactive
COCCCn1c(=N)c(C(=O)NCCc2ccc(OC)cc2)cc2c(=O)n3cccc(C)c3nc21	33%	18%	-1	95% (active)	inactive	inactive	inactive	inactive
Cc1[nH]c(C)c(-c2ccc(OCc3cccc(C(F)(F)F)c3)nc2)c(=O)c1Br	97% (active)	37%	-2	99% (active)	inactive	inactive	inactive	inactive
COc1ccc2sc(CNCCCNc3cc(=O)c4ccccc4[nH]3)c(Cl)c2c1	42%	1%	-4	85% (active)	inactive	inactive	inactive	inactive
CC(=O)c1ccc(-c2ccccc2)s1	2%	-2%	8	92% (active)	inactive	inactive	inactive	inactive
Cc1cc(OCCCN=C(N)c2ccc3ccccc3c2)c(C(C)C)cc1Cl	10%	89% (active)	2	95% (active)	inactive	inactive	inactive	inactive
COc1ccc(NC(=O)/C=C/c2ccccc2Cl)cc1OCCN1CCC(c2nc3ccccc3[nH]2)CC1	16%	35%	-6	92% (active)	inactive	inactive	inactive	inactive
CN1CCc2ccc(NC(=O)Nc3ccc(Cl)c(Cl)c3)cc2C1	22%	-10%	1	80% (active)	inactive	inactive	inactive	inactive
COc1ccc(-c2c(-c3ccc(OCc4ccccc4)cc3O)n[nH]c2C(F)(F)F)cc1	57% (active)	49%	2	93% (active)	inactive	inactive	inactive	inactive
CCOc1cc(C(=O)NCc2ccc(Cl)c(Cl)c2)ccc1-c1nc2ccc(Cl)cc2[nH]1	4%	10%	-2	97% (active)	inactive	inactive	inactive	inactive
O=C(Nc1cccc(Cl)c1N1CCOCC1)C(Cl)(Cl)Cl	95% (active)	3%	-3	96% (active)	inactive	inactive	inactive	inactive
Cc1noc(C)c1-c1ccc2c(Nc3ccccc3C(C)(C)C)c(C(=O)NCc3ccc4c(c3)OCO4)cnc2c1	88% (active)	37%	-3	96% (active)	inactive	inactive	inactive	inactive
CCC(=O)Nc1ccc(Nc2nc(C)cc(N3CCCC3)n2)cc1	2%	34%	-2	91% (active)	inactive	inactive	inactive	inactive
O=C(/C=C/c1ccc(Cl)c(Cl)c1)N1CCC(CN2CCC(c3c[nH]c4ccncc34)CC2)CC1	72% (active)	44%	0	101% (active)	inactive	inactive	inactive	inactive
Cc1noc(C)c1-c1ccc2c(Nc3ccccc3C(C)(C)C)c(C(=O)NC3CCCC3)cnc2c1	79% (active)	27%	-3	93% (active)	inactive	inactive	inactive	inactive
COc1ccc(-c2ccc(NC(=O)c3ccc(C#N)cc3)cc2)cc1CNC(C)C	38%	19%	-3	100% (active)	inactive	inactive	inactive	inactive

SMILES	growth inhibition [1]	inhibition [2]	inhibition [3] [%]	growth inhibition [4]	outcome [5]	outcome [6]	outcome [7]	outcome [8]
CC(CNCc1cn(Cc2cc(Br)cc(Br)c2)c2ccccc12)CNc1cc(=O)c2ccccc2[nH]1 (stereo not given)	50% (active)	10%	6	100% (active)	inactive	inactive	inactive	inactive
COc1cc2nc(NCCc3ccccc3)nc(N(C)Cc3ccccc3)c2cc1OC	58% (active)	31%	-6	96% (active)	inactive	inactive	inactive	inactive
O=C(Nc1cc(Cl)cc(Cl)c1)c1cc(Cl)c(=O)n(Cc2cccc(Cl)c2)c1	62% (active)	8%	2	100% (active)	inactive	inactive	inactive	inactive
C(=C(c1cccs1)c1cccs1)c1ccc(CNC2CCN(Cc3ccccc3)CC2)cc1	21%	40%	4	98% (active)	inactive	inactive	inactive	inactive
CC(=O)c1cc(N2CCOCC2)ccc1N	43%	7%	3	91% (active)	inactive	inactive	inactive	inactive
COc1ccc(CN(C)Cc2cc(C(C)C)c(C)cc2O)cc1F	98% (active)	1%	-4	98% (active)	inactive	inactive	inactive	inactive
COc1cc(Nc2nccc(N3CCC(NS(=O)(=O)c4ccc(NC(C)=O)cc4)CC3)n2)cc(OC)c1OC	42%	-5%	-3	91% (active)	inactive	inactive	inactive	inactive
CN1CCc2cc(O)c(NS(=O)(=O)c3ccc(-c4ccc(Cl)cc4)cc3)cc2CC1	3%	7%	3	104% (active)	inactive	inactive	inactive	inactive
CCCc1ccc(-c2csc(NC(=O)c3ccc([N+](=O)[O-])o3)n2)cc1	13%	72% (active)	4	85% (active)	inactive	inactive	inactive	inactive
CCOC(=O)c1cn(CC)c2cc(N(C)CCc3ccc(OC)c(OC)c3)c(F)cc2c1=O	96% (active)	9%	4	92% (active)	inactive	inactive	inactive	inactive
COc1ccc(CN2CCC(CNCCc3ccccc3Cl)CC2)cc1	17%	36%	-9	87% (active)	inactive	inactive	inactive	inactive
COc1cc2nc(N3CCC(CNC(=O)c4ccc(OC(F)(F)F)cc4)CC3)nc(N)c2cc1OC	98% (active)	16%	-3	100% (active)	inactive	inactive	inactive	inactive
O=C(NC1CCC(N2CCN(c3cccc4[nH]ccc34)CC2)CC1)c1cc2cccnc2[nH]1 (stereo not given)	85% (active)	9%	-2	99% (active)	inactive	inactive	inactive	inactive
FC(F)(F)c1cccc(Nc2nc3ccccc3nc2Nc2cccc(C(F)(F)F)c2)c1	100% (active)	45%	2	101% (active)	inactive	inactive	inactive	inactive
C[C@H](NC(=O)[C@H](CCCCNC(=O)OC(C)(C)C)NC(=O)OC(C)(C)c1ccc(-c2ccccc2)cc1)C(=O)OCc1ccccc1	1%	4%	-7	97% (active)	inactive	inactive	inactive	inactive
O=C(NCC1CCN(Cc2cccc(C(F)(F)F)c2)C1)c1cc(-c2cccc(C(F)(F)F)c2)cs1 (stereo not given)	74% (active)	35%	-2	100% (active)	inactive	inactive	inactive	inactive
Cc1cc(=O)c(C2CCC(c3ccc(Cl)cc3)CC2)c(C)[nH]1 (stereo not given)	70% (active)	-13%	0	88% (active)	inactive	inactive	inactive	inactive
COc1ccc(CNCc2ccsc2)cc1-c1ccc(S(=O)(=O)NCCN2CCCC2)c(C)c1	43%	49%	-1	85% (active)	inactive	inactive	inactive	inactive
O[C@@H](c1ccc2ccccc2c1)[C@@H]1CN(CCc2ccccc2)CC[C@@]1(O)c1ccccc1	96% (active)	1%	1	99% (active)	inactive	inactive	inactive	inactive
O=C(Cn1c(CCc2cccc(F)c2F)nc(=O)c2ccccc21)N(Cc1ccc(-c2ccc(C(F)(F)F)cc2)cc1)C1CCN(C2=NCCS2)CC1	85% (active)	62% (active)	3	81% (active)	inactive	inactive	inactive	inactive

Source: PubChem BioAssay
